Laboratory results taken from PubChem BioAssay.
Activity calls are given as the source filed them. Unless noted, the rule behind the calls is not given here.

Assays:
[1] = anti-His antibody binders, primary screen, artefact control for SMM control protein annotation, biochemical, small-molecule microarray, 635 nm fluorescence (AID 1128); settings: anti-His Alexa647 antibody binding, higher = more signal;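 note: score merges feature fluorescence with signal-to-noise for each printed compound spot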
[2] = system: Human papillomavirus type 1a E7 protein (residues 1-88); assay: HPV1a E7 small-molecule binders, primary screen, biochemical, small-molecule microarray, residues 1-88, 635 nm (AID 1129); settings: small-molecule microarray binding, fluorescence 635 nm; higher = more signal
[3] = target: Focal adhesion kinase 1 (Homo sapiens) (UniProt Q05397); assay: small-molecule microarray binders of FAK, primary screen, biochemical, 635/667 nm fluorescence, BSA, DTT (AID 1130); settings: PTK2 binding, 635 nm fluorescence, higher = more signal;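 note: composite of spot emission at 667 nm and signal to noise over triplicate slides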
Chain of Focal adhesion kinase 1 (Homo sapiens) (Q05397 whole entry, looked up): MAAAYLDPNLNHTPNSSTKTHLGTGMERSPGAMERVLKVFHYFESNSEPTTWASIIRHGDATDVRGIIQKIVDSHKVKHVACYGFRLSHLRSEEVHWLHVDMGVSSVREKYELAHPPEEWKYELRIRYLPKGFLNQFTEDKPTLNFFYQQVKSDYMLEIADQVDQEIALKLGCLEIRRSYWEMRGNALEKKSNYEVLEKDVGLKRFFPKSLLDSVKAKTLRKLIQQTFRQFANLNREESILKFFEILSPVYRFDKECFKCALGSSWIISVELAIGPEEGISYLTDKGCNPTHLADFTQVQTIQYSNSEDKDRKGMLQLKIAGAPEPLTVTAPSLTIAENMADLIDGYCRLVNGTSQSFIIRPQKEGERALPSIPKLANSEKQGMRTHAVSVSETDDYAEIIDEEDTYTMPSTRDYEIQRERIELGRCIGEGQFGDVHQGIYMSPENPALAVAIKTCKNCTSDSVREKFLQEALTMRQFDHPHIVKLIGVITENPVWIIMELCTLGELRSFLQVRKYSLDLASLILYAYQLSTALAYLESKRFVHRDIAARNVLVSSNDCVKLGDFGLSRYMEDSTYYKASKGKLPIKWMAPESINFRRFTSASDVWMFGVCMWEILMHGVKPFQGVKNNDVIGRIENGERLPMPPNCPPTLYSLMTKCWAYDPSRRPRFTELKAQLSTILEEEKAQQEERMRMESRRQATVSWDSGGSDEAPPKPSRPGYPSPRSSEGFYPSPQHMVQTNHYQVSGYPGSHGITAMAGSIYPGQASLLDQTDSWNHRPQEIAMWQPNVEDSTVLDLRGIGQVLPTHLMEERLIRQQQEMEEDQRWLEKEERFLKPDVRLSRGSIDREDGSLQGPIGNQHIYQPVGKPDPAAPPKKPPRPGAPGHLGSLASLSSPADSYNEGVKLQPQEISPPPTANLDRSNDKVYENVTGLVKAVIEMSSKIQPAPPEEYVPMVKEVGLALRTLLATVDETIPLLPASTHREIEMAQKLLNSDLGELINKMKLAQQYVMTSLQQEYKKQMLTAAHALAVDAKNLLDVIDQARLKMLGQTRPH

[4] = system: Fibrinogen (Alexa647-labelled); assay: fibrinogen binders on compound microarrays, profiling panel, artefact control for SMM control-protein annotation, biochemical, small-molecule microarray, 635/667 nm fluorescence (AID 1131); settings: fibrinogen-A647 binding fluorescence, higher = more signal;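 note: z-score merges 667 nm fluorescence with per-spot signal-to-noise over triplicate slides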
[5] = target: Follistatin (Homo sapiens) (UniProt P19883); assay: follistatin binders on small-molecule microarrays, primary screen, biochemical, small-molecule microarray, 635/667 nm fluorescence (AID 1132); settings: FST binding, 635 nm fluorescence, higher = more signal
Chain of Follistatin (Homo sapiens) (P19883 whole entry, looked up): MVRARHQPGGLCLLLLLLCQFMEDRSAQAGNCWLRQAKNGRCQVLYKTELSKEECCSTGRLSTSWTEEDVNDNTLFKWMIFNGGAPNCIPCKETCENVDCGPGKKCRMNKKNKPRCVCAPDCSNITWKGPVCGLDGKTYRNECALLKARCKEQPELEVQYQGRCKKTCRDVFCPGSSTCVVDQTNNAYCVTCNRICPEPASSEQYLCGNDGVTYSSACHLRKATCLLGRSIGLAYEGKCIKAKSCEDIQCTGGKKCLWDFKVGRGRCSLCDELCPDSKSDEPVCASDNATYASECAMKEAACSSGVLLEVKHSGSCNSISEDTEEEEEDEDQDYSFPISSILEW

[6] = target: Fibroblast growth factor 2 (Homo sapiens) (UniProt P09038); assay: FGF2 binders on small-molecule microarrays, primary screen, biochemical, small-molecule microarray, 635/667 nm fluorescence (AID 1133); settings: small-molecule microarray binding, FGF2, fluorescence 635/667; higher = more signal
Chain of Fibroblast growth factor 2 (Homo sapiens) (P09038 whole entry, looked up): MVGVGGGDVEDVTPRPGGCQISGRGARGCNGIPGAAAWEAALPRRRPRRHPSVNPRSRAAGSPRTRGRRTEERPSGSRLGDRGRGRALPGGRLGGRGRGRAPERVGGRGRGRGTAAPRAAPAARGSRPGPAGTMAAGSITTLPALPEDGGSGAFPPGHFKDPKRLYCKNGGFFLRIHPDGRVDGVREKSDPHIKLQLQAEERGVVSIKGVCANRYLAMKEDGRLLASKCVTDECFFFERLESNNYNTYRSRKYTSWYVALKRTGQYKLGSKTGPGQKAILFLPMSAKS

[7] = mitochondrial membrane potential change in A549 cells, profiling panel, cell-based, JC-1 fluorescence, basal, 24 h, 100 nL (AID 1138); settings: higher = more signal;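 note: A549 lung adenocarcinoma cells under basal conditions with no added stimulus; test concentration not given here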
[8] = system: Lefty1; assay: Lefty1 binders on small-molecule microarrays, primary screen, biochemical, small-molecule microarray, 635/667 nm fluorescence (AID 1139); settings: small-molecule microarray binding, fluorescence 635/667; higher = more signal
[9] = system: wheat germ agglutinin (Triticum aestivum), Alexa647-labelled; assay: wheat germ agglutinin binders on compound microarrays, profiling panel, artefact control for SMM control-protein annotation, biochemical, small-molecule microarray, 635/667 nm fluorescence (AID 1140); settings: WGA-A647 binding, 635 nm fluorescence, higher = more signal;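 note: score merges 667 nm feature emission with signal to noise over triplicate slides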
[10] = target: Luciferin 4-monooxygenase (Photinus pyralis) (UniProt P08659); assay: firefly luciferase enzyme inhibitors, primary screen, biochemical, luminescence, purified enzyme, 2006 set (AID 1141); settings: SteadyGlo luminescence, 30 min, higher = more signal, called active from +8 up or from −8 down;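 note: cell-free assay with purified firefly luciferase at 100 ng per well in PBS; test concentration not given here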
Chain of Luciferin 4-monooxygenase (Photinus pyralis) (P08659 whole entry, looked up): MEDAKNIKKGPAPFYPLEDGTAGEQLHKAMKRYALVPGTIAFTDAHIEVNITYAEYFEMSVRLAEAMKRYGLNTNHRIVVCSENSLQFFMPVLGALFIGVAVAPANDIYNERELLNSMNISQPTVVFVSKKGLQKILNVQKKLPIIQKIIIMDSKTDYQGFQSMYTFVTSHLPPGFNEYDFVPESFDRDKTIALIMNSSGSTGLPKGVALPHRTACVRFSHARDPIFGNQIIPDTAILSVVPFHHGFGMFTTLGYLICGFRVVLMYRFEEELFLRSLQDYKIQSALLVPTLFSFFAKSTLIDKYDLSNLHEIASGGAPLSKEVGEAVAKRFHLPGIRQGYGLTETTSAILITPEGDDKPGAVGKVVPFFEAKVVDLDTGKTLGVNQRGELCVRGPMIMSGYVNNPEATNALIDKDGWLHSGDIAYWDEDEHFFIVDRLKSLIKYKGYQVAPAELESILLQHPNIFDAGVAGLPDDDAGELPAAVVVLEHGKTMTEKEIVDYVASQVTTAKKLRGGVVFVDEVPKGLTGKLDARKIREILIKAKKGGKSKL

[11] = system: Wnt5a (protein binding on small-molecule microarray); assay: Wnt5a binders on small-molecule microarray, primary screen, biophysical, 635/667 nm fluorescence (AID 1142); settings: 635 nm fluorescence, higher = more signal;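 note: fluorescence read at 667 nm with signal to noise per printed feature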
[12] = cell viability in Huh7 cells, primary screen, cytotoxicity control for HCV replication inhibitor project, CellTiter-Glo luminescence, basal, 48 h (AID 1143); settings: Huh7 HCV replicon, higher = more signal, called active from +8 up or from −8 down;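 note: Huh7 hepatoma cells carrying a hepatitis C replication reporter with no stimulus; test concentration not given here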
[13] = P. aeruginosa biofilm formation inhibitors, primary screen, PAO1 strain, BacTiter-Glo luminescence, LB-PBS (AID 1144); settings: 12 h, higher = more signal
[14] = CREB reporter modulators without forskolin, primary screen, cell-based, PC12, CRE-LacZ reporter, unstimulated (AID 1145); settings: no forskolin, luminescence, 4.5 h, higher = more signal, called active from +8 up or from −8 down
[15] = CREB reporter modulators under forskolin, primary screen, cell-based, PC12, CRE-LacZ reporter, forskolin-stimulated (AID 1146); settings: luminescence, 4.5 h, higher = more signal, called active from +8 up or from −8 down;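 note: PC12 cells with 6xCRE LacZ reporter stimulated by forskolin 10 µM; beta-galactosidase reporter signal reflecting CREB driven transcription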
[16] = target: Streptavidin (Streptomyces avidinii) (UniProt P22629); assay: streptavidin binders on small-molecule microarray, primary screen, artefact control for SMM compound annotation, biophysical, 635/667 nm fluorescence (AID 1147); settings: streptavidin binding, higher = more signal;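 note: signal reflects streptavidin binding to arrayed compounds as a control protein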
Chain of Streptavidin (Streptomyces avidinii) (P22629 whole entry, looked up): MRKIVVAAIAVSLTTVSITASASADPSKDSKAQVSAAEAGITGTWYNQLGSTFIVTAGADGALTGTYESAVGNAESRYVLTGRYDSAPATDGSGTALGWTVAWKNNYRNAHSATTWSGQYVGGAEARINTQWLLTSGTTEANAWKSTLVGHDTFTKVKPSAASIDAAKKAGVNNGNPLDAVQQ

[17] = small-molecule binders of probe aInhba, primary screen, biochemical, small-molecule microarray, 635/667 nm fluorescence (AID 1148); settings: higher = more signal;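 note: score merges 667nm spot fluorescence with signal-to-noise for antibody binding to printed compounds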
[18] = target: Torsin-1A (Homo sapiens) (UniProt O14656); assay: torsin A binders from cell lysate, primary screen, small-molecule microarray, wild-type, 635/667 nm (AID 1149); settings: COS7 hTOR1A-WT lysate, 635 nm fluorescence, higher = more signal
Chain of Torsin-1A (Homo sapiens) (O14656 whole entry, looked up): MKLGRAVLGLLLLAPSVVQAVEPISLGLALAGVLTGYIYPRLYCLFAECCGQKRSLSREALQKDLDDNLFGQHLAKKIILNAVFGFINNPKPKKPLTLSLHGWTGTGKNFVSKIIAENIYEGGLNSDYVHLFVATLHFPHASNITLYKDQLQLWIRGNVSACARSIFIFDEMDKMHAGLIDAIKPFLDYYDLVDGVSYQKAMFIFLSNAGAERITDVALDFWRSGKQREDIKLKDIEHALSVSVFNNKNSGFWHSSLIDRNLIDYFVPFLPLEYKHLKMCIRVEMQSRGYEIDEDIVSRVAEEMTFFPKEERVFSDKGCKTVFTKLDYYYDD

[19] = target: Torsin-1A (Homo sapiens) (UniProt O14656); assay: small-molecule binders of mutant TOR1A in lysate, primary screen, cell lysate, small-molecule microarray, COS7 lysate, 635/667 nm fluorescence (AID 1150); settings: COS7 hTOR1A mutant lysate, 635 nm fluorescence, higher = more signal;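 note: score pools 667 nm emission and signal to noise measuring lysate protein binding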
[20] = system: Sonic hedgehog protein (Shh); assay: small-molecule binders of Shh protein, primary screen, biochemical, small-molecule microarray, 635/667 nm fluorescence (AID 1151); settings: small-molecule microarray binding, 635 nm fluorescence; higher = more signal;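 note: Shh protein binding to compounds spotted on small-molecule microarray slides; score combines spot fluorescence intensity with signal-to-noise across triplicate slides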

| Structure (SMILES) | composite z-score [1] | composite z-score [2] | composite z-score [3] | composite z-score [4] | composite z-score [5] | composite z-score [6] | z-score [7] | composite z-score [8] | composite z-score [9] | z-score [10] | composite z-score [11] | z-score [12] | z-score [13] | z-score [14] | z-score [15] | composite z-score [16] | composite z-score [17] | composite z-score [18] | composite z-score [19] | composite z-score [20] |
| --- | --- | --- | --- | --- | --- | --- | --- | --- | --- | --- | --- | --- | --- | --- | --- | --- | --- | --- | --- | --- |
| CCOC(=O)C1=CC[C@@H](c2ccccc2Cl)N(S(=O)(=O)c2ccc(C)cc2)[C@H]1c1cccc(OC)c1 | 0.413 | 1.05 | 0.1 | 0.737 | 0.176 | 0.0652 | 0.0495 | -0.0177 | 0.54 | 0.658 (inactive) | 0.142 | -1.84 (inactive) | 1.15 (inactive) | 0.425 (inactive) | 0.173 (inactive) | 0.333 | -0.0695 | 0.368 | 0.0635 | -0.476 |
| CCCC=C(CCC)[C@@H](NC(=O)c1ccco1)c1ccc(C(=O)OC)cc1 | 1.24 | 1.26 | 0.601 | 0.984 | 0.649 | -0.181 | -1.67 | 0.119 | 1.31 | 2.66 (inactive) | 0.22 | -3.84 (inactive) | 0.737 (inactive) | 0.0143 (inactive) | 0.514 (inactive) | 1.92 | 0.218 | 0.0918 | 0.918 | -0.276 |
| C=CCC(OC(C)=O)[C@@H]1[C@@H](N(Cc2ccc(-c3cccc(C(F)(F)F)c3)o2)C(=O)c2cccc3ccccc23)c2cc(OCCCO)ccc2N1C(=O)c1ccc2ccccc2n1 (stereo not given in full) | -0.188 | -0.696 | -0.323 | -0.0203 | 0.587 | 0.0226 | -0.431 | 0.375 | -0.0681 | 0.587 (inactive) | -0.0713 | -1.33 (inactive) | -0.214 (inactive) | -0.258 (inactive) | 0.0155 (inactive) | -0.32 | -0.024 | 0.17 | -0.662 | 0.259 |
| C=CCC(OC(C)=O)[C@@H]1[C@@H](N(Cc2ccc(-c3ccccc3)cc2)C(=O)c2ccc(-c3ccccc3)cc2)c2cc(OCCCO)ccc2N1C(=O)c1ccc2ccccc2n1 (stereo not given in full) | -0.513 | 0.907 | 0.879 | -0.239 | 0.548 | 0.051 | 1.61 | -0.101 | 0.152 | -1.46 (inactive) | -0.0949 | 0.115 (inactive) | 0.196 (inactive) | 0.992 (inactive) | 0.705 (inactive) | 0.21 | 0.333 | -0.178 | 0.342 | 0.767 |
| COCCOC(=O)N1C(=O)[C@@]2(c3ccccc31)[C@H](c1ccc(OCCO)cc1)N1[C@H](c3ccccc3)[C@H](c3ccccc3)OC(=O)[C@H]1[C@@H]2C(=O)N1CCN(c2ncccn2)CC1 | 0.46 | 1.2 | 0.929 | 0.869 | 1.43 | 1.69 | -1.03 | 1.37 | 1.04 | -0.135 (inactive) | 0.453 | -2 (inactive) | -0.266 (inactive) | 0.22 (inactive) | 4.01 (inactive) | 0.826 | 0.134 | 0.819 | 0.794 | 1.86 |
| CN1C(=O)C2C=CC(C(O)c3ccc(-c4ccccc4)s3)N(Nc3ccccc3)C2C1=O (stereo not given) | 1.33 | 1.19 | 0.283 | 0.96 | 1.12 | -0.0002 | 0.5 | -0.304 | 1.07 | 0.17 (inactive) | -0.24 | 0.809 (inactive) | -0.46 (inactive) | 0.429 (inactive) | -0.666 (inactive) | 2.23 | 0.395 | 0.0922 | 0.271 | -0.212 |
| COc1ccc(NN2C(C(O)c3ccc(OC)cc3)C=CC3C(=O)N(C4CCCCC4)C(=O)C32)cc1 (stereo not given) | 0.679 | 1.18 | 0.349 | 0.92 | 0.977 | -0.0659 | 0.017 | 0.433 | 0.701 | 1.25 (inactive) | 0.219 | -0.914 (inactive) | -0.257 (inactive) | -0.163 (inactive) | -0.211 (inactive) | 0.964 | -0.0313 | 0.118 | 0.202 | 0.0867 |
| COC(=O)[C@@]1(Cc2ccc(F)cc2)[C@H]2c3cc(C(=O)N(C)C)n(CCN4CCOCC4)c3C[C@H]2CN1C(=O)c1ccccc1 | 1.65 | 1.19 | 1.14 | 0.32 | -0.0389 | -0.708 | 0.147 | -0.0199 | 0.331 | 2.64 (inactive) | 0.483 | -1.02 (inactive) | 0.263 (inactive) | -0.372 (inactive) | 0.823 (inactive) | 1.36 | 0.17 | 2.73 | 2.17 | -0.976 |
| Cc1ccc(S[C@]2(C(=O)NCCN3CCOCC3)CC(=O)N(C3CCCCC3)[C@@H]2c2ccc(CO)cc2I)cc1 | 0.893 | 1.2 | 1.14 | 0.926 | 0.972 | 0.236 | 1.23 | 1.21 | 0.977 | 0.827 (inactive) | 0.328 | -2.19 (inactive) | -0.435 (inactive) | -0.231 (inactive) | 0.341 (inactive) | 1.24 | -0.117 | 0.383 | 1.15 | 1.94 |
| N[C@@H](Cc1ccccc1)Cn1cc(C2(O)CCCCC2)nn1 | 0.124 | 0.062 | 0.0655 | 0.556 | 0.0725 | -0.445 | 0.375 | 0.333 | 0.128 | -0.377 (inactive) | -0.0937 | 0.08 (inactive) | 0.683 (inactive) | -0.244 (inactive) | 0.766 (inactive) | 0.984 | -0.0494 | 0.0636 | -0.0257 | -0.219 |
